Screens as filed in PubChem BioAssay.
The list is not random: actives were taken first. Their share in the collection is about 6.6%.
RGS4 inh: Inhibitors of Regulator of G Protein Signaling (RGS) 4: qHTS. Regulator of G-protein signaling 4 (Homo sapiens), P49798. Transcreener GDP fluorescence polarization, RGS4-accelerated GTP hydrolysis. Potency, µM (titrated, usually from 114 µM), inactives show at the highest dose activity change, negative = inhibition, most hits filed as inhibitors. 390,000 compounds, 0.039% hits. AID 504845, 2011; further: on the % scale 0 is the no-effect control and ±100 the full control effect; nearly all actives have a fitted effect of over 75% in size
Target sequence (P49798 whole entry, looked up): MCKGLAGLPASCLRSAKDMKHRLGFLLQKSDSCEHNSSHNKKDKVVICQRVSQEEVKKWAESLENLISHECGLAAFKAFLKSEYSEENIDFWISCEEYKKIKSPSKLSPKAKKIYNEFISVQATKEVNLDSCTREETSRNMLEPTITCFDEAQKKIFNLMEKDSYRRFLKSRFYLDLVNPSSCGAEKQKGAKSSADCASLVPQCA
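MLSMR compounds (23 nl, pin-transferred) preincubated 10 min at room temperature with a 500nM (2x) first reagent, then RGS4 at 900nM (2x) plus Transcreener GDP mix added; fluorescence polarization (620/688 nm) read before and after 90 min at 30 °C.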
KB-V1 cytotox: qHTS assay for MDR1-selective chemotherapeutics: Primary screen using the drug-selected MDR subline cells KB-V1 | Potency, µM (highest dose often 46.1 µM), usual class: cytotoxic | 400,000 compounds, 3.4% hits | KB-V1 MDR cells viability, CellTiter-Glo, 72 h; further: on the % scale 0 is the no-effect control and ±100 the full control effect; nearly all actives have a fitted effect of over 60% in size
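qHTS viability screen in drug-selected KB-V1 MDR cells: 72 h compound treatment at 37 degrees C, ATP luminescence end point.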
TSG101-PTAP inh: qHTS Assay for Iinhibitors of HIV-1 Budding by Blocking the Interaction of PTAP/TSG101; Fluorescence polarization, FITC-PTAP peptide / Tsg101 binding; 340,000 tested, under 10 active; Tumor susceptibility gene 101 protein (Homo sapiens), Q99816; Potency, µM (series often up to 115 µM), for inactives: top-dose activity change, negative = inhibition, usual class: inhibitors; AID 493005, 2010; active means well fitted inhibition curve with a large enough effect in the main read-out, with a control signal flat, not every such curve was filed as active; inconclusive means small, poorly fitted or top-dose-only effect, or effect the other way, or a change in a side signal; inactive means no such curve, though single readings can be large or run the other way; further: % of control where 0% means no effect
Target sequence (Q99816 whole entry, looked up): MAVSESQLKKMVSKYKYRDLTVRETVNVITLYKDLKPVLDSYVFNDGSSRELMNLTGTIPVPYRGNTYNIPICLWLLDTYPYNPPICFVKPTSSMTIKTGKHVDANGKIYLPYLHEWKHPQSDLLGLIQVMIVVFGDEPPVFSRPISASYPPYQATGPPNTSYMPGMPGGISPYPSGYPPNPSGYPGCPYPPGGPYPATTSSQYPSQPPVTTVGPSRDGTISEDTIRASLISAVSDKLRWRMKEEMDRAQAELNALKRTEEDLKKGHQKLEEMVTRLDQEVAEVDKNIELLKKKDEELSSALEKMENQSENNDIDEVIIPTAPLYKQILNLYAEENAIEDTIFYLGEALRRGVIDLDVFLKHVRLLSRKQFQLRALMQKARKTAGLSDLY
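Compounds were pin-transferred onto Tsg101 binding domain (10 uM final) in HEPES pH 7.5 buffer, then FITC-PTAP peptide was added at 50 nM final. After 20 min at RT, polarization reported peptide displacement across a qHTS concentration series.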
MCF10A rereplic: A quantitative high throughput screen for small molecules that induce DNA re-replication in MCF 10a normal breast cells; Potency, µM (titrated, usually from 46.1 µM), for the others: at the top dose activity, positive = re-replication, hits mostly activators; MCF 10A DNA re-replication, Hoechst nuclear intensity, 48 h; AID 624296, 2012; 350,000 compounds, 2.9% hits; further: % of control where 0% means no effect; nearly all actives have a fitted effect of over 50% in size
SW480 rereplic: A quantitative high throughput screen for small molecules that induce DNA re-replication in SW480 colon adenocarcinoma cells; SW480 DNA re-replication, Hoechst DNA content imaging, 48 h; Potency, µM (series often up to 46.1 µM), for inactives: at the highest dose re-replication activation, hits mostly activators; 340,000 compounds, 1.8% hits; AID 624297, 2012; further: % of control where 0% means no effect; nearly all actives have a fitted effect of over 55% in size
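Image-based DNA-content assay: after two days of treatment, nuclei were labelled with the DNA dye Hoechst and imaged, and hits were compounds raising the count of nuclei showing high fluorescence intensity.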
KB-3-1 cytotox: qHTS assay for MDR1-selective chemotherapeutics: Primary screen using the parental adenocarcinoma cell KB-3-1 | AID 1347075, 2019 | 400,000 compounds, 1.4% hits | Potency, µM (doses to about 46.1 µM), hits mostly cytotoxic | KB-3-1 viability, CellTiter-Glo ATP luminescence, 72 h; further: on the % scale 0 is the no-effect control and ±100 the full control effect; nearly all actives have a fitted effect of over 60% in size
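Screening of KB-3-1 cells (DMEM, 10% FBS, phenol-red free) ran from lowest to highest compound concentration; after 72 h at 37 °C viability was read luminescently and curves fitted.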
Starred values were filed as active, the others as inactive; i = inactive; ? = inconclusive; . = not tested or not shown; [ ] = dose if it differs, or a comment. Unless noted, the call rests on the fitted dose curve; in most records, active means well fitted curve in the direction sought with a large enough effect; inconclusive means small, poorly fitted or top-dose-only effect, or another doubt; inactive means no such curve, though single readings can be large; an effect the other way counts as inactive or inconclusive. Potency means the concentration at half of the fitted maximal effect.

SMILES | RGS4 inh | KB-V1 cytotox | TSG101-PTAP inh | MCF10A rereplic | SW480 rereplic | KB-3-1 cytotox
Cc1cccc(C(=O)N[C@H](C(=O)Nc2ncc(C)s2)C(C)C)c1 | 3% | 16µM* | -5% | 25% | ? | ?
CC(=O)c1cc(-c2ccccc2)n(CCC(=O)Nc2cc(C)cc(C)c2)c1C | 2% | i | . | . | . | i
O=C(Nc1cccnc1)c1ccccc1NS(=O)(=O)c1ccc(F)cc1 | 31% | 21µM* | -2% | 8% | -5% | ?
COc1ccccc1CNC(=O)Cc1c(C)c2c(cc(C)c3c(C)coc32)oc1=O | 2% | . | . | . | . | .
CC(=O)CSc1ncnc2sc3c(c12)CCCC3 | -8% | i | -4% | 6% | -15% | i
O=C(c1cnc(N2CCCCC2)c2ccccc12)N1CCN(c2ccc(F)cc2)CC1 | -15% | ? | . | . | . | i
CCNC(=O)CN(C1CCCCC1)S(=O)(=O)c1ccc(F)cc1 | -23% | 13µM* | -1% | 3% | 1% | i
N#C/C(=C\c1c(N2CCOCC2)nc2ccccn2c1=O)C(=O)NC1CCS(=O)(=O)C1 (configuration not stated) | -15% | i | 0% | 5.8µM* | ? | i
CCCOc1ccc(OCC(=O)c2[nH]c(C)c(C(C)=O)c2C)cc1 | 8% | 2.9µM* | -1% | 47% | 17% | ?
CCN(CC)C(=O)c1cccc(-c2csc(C(O)c3ccc(OC)cc3)n2)c1 (configuration not stated) | . | 18µM* | . | . | . | ?
Cc1csc2nc(O)c(C(=O)NCCC3=CCCCC3)c(=O)n12 | -6% | 9.2µM* | -4% | ? | 0% | i
COc1ccc(Nc2c3ccccc3nc3ccccc23)cc1 | 16% | ? | -3% | -2% | 23µM* | 6.5µM*
CCOc1ccc(CNC(=O)Cn2cc3c(n2)-c2c(oc(C(=O)N4CCOCC4)c2C)CC3)cc1 | 6% | . | . | . | . | .
COc1cc(Nc2c3ccccc3nc3ccccc23)cc(OC)c1OC | -6% | ? | -4% | ? | 23µM* | ?
COc1ccc(COC(=O)NC2CCN(S(=O)(=O)c3ccc(OC)cc3)CC2)cc1 | -9% | 7.3µM* | -2% | 5% | -1% | i
Cc1ccc(NC(=O)c2oc3ccc(S(=O)(=O)N4CCCCCC4)cc3c2C)c(C)c1 | -2% | i | . | . | . | i
COc1ccccc1Cn1ccn(Cc2ccc(C)cc2)c(=O)c1=O | -6% | . | . | . | . | .
NC(=S)NN=C1c2cc(Cl)ccc2-c2c1cc(Cl)cc2[N+](=O)[O-] | -33% | 15µM* | -1% | 20% | ? | 6.5µM*
O=C(NCc1ccco1)c1ccc(COc2ccccc2Cl)cc1 | -27% | i | -1% | ? | 7% | i
Cc1ccc(S(=O)(=O)C2(C(=O)N3CCN(C4CCCCC4)CC3)CC2)cc1 | -32% | 16µM* | -2% | 22% | 19% | i
COc1ccc(/C=N\NC(=O)c2ccc(F)cc2)cc1COc1ccccc1C(N)=O | 14% | i | -4% | ? | -6% | i
CCCCc1ccc(N/C(N)=N/c2nc(C)cc(C)n2)cc1 | -18% | 6.5µM* | -4% | ? | ? | ?
O=C(CCl)N1N=C(c2ccco2)CC1c1ccco1 (configuration not stated) | ? | ? | 2% | ? | 21µM* | ?
CC(=O)Nc1ccc(NC(=O)CN2C(=O)CC(c3ccco3)Sc3ccccc32)cc1 (configuration not stated) | -12% | i | . | . | . | i
CCN(CC)C(=O)CSc1nc(N)c(C#N)c(-c2cccs2)c1C#N | -13% | ? | 3% | 18% | 8% | i
SMILES | RGS4 inh | KB-V1 cytotox | TSG101-PTAP inh | MCF10A rereplic | SW480 rereplic | KB-3-1 cytotox
c1ccc(Cc2nnc3sc(-c4ccccn4)nn23)cc1 | -46% | 16µM* | -5% | 1% | -4% | ?
O=C(Nc1ccc(Nc2ccccc2)cc1)c1c(Cl)cccc1Cl | -5% | i | 1% | 23µM* | 1% | i
O=C(C[n+]1ccccc1Cl)c1ccc2c(c1)CCCC2 | . | i | . | . | . | i
O=C(C=Cc1ccccn1)c1ccccc1O | -30% | ? | -7% | ? | ? | ?
C#CC1(O)CCC2C3CCC4=C(CCC(=O)C4)C3CCC21C (configuration not stated) | -5% | 1.5µM* | -3% | 9% | -3% | ?
COC(=O)c1sccc1S(=O)(=O)N(CC(=O)NCc1ccc(F)cc1)c1ccc(Cl)cc1 | -5% | i | . | . | . | i
COc1ccc(C2NC(c3ccc4c(c3)OCO4)=CC(c3ccccc3O)N2)cc1OC (configuration not stated) | -24% | ? | . | . | . | i
O=C(NN=Cc1ccc2c(c1)OCO2)NN=Cc1ccc2c(c1)OCO2 | 10% | ? | -4% | ? | 19% | i
Cc1cc2ccccc2c[n+]1CC(=O)c1ccc(F)cc1 | . | i | . | . | . | i
Cc1ccc(N(Cc2ccccc2)C(=O)c2cc(S(=O)(=O)N3CCOCC3)ccc2F)cc1 | -42% | 9.2µM* | -1% | 20% | -1% | i
Cc1ccc(CN2C(=O)N/C(=C\c3ccc(-c4ccc(C(=O)O)cc4C)o3)C2=O)cc1 | 7% | i | 0% | ? | 7.3µM* | i
CCOC(=O)C1=C(O)CSC1=Nc1cccc2ccccc12 | 11% | 23µM* | -2% | 3% | -41% | i
Nc1nc(SCc2ccc(Cl)c(Cl)c2)n[nH]1 | -3% | i | 0% | -7% | 5% | i
COc1ccccc1N1CCN(c2nc(C)nc3c2oc2ccccc23)CC1 | 6% | 1.1µM* | -2% | ? | ? | 1.4µM*
CC(=O)c1c(O)c(C)c(O)c2c1OC1=Cc3c(c(C)nn3-c3ccccc3)C(=O)C12C (configuration not stated) | . | i | . | . | . | i
c1ccc(-c2ccc(-c3nc(-c4ccncc4)no3)cc2)cc1 | -40% | ? | -4% | 15µM* | 15% | i
Cc1ccc(N2CC(NC(=O)c3ccc(S(=O)(=O)N4CCCC4)cc3)CC2=O)cc1C (configuration not stated) | -24% | . | . | . | . | .
COc1ccc(C(=O)/C(Br)=C/C(=O)O)cc1 | . | . | . | 21µM* | ? | .
